Common to all, as to test: Primary Screen for Target Class Profiling of Small Molecule Inhibitors of Methyltransferases
The target of test [1] is Catechol O-methyltransferase (Homo sapiens) (UniProt P21964). Conditions: purified enzyme, MTase-Glo SAH luminescence; activity change, negative = inhibition: at 40 µM, stronger effect = lower value; outcome: 40 uM. From the text:
(§1) PI: Matthew D. Hall Ph.D. and Quinlin M. Hanson Ph.D.
(§2) National Center for Advancing Translational Sciences (NCATS)
(§3) National Institute of Health (NIH), Rockville, MD
(§4) Target class profiling (TCP) is a chemical biology approach amenable to investigating understudied biological targets. TCP is achieved by developing a generalizable assay platform and applying it to screen a curated set of compound libraries against representative members of a target class. Small molecule methyltransferases (SMMTase) are a subclass of methyltransferase that act on metabolites to modulate signaling pathways, metabolize xenobiotics, or balance the available methyl pool. We screened four curated libraries totaling 27,574 unique compounds against the SMMTases nicotinamide N-methyltransferase (NNMT), phenylethanolamine N-methyltransferase (PNMT), histamine N-methyltransferase (HNMT), glycine N-methyltransferase (GNMT), catechol O-methyltransferase (COMT), and guanidinoacetate N-methyltransferase (GAMT). The data generated by this TCP can be leveraged for informed tool molecule development. For example, in the associated publication we identified a chemotype of HNMT-selective inhibitors. Additionally, we identified a putative SMMTase-selective inhibitor with potential as a tool molecule for studying broader methyltransferase biology.
(§5) High-through put screening assays were developed at the National Center for Advancing Translational Science (NCATS) for the enzymes NNMT, PNMT, HNMT, GNMT, COMT, and GAMT. Enzymatic activity was measured as a function of SAM cofactor conversion using the MTase Glo kit (Promega) for all enzymes. All assays were performed in 1536-well format with substrates and SAM concentrations at KM values. Enzyme concentration and assay timing were optimized for 10-20% SAM conversion. Initial screening of 27,574 compounds was done as single-point assays using the highest compound concentration (40 uM). […] These compounds were replated in 11-point dose response and assayed against NNMT, PNMT, HNMT, GNMT, COMT, GAMT, and a counter-assay. The IC50 and efficacy (maximal response) values were determined for each dose-response curve. These values are also accounted for in the area under the curve (AUC) values.
(§6) PROTOCOL TABLE (as described by Inglese J, Shamu CE and Guy RK. 2007)
(§7) SEQUENCE No. (e.g., 1, 2, 3, etc.); […] (e.g., Cells, Incubation, Reagent, etc.); VALUE; DESCRIPTION.
(§8) 1; Reagent; 2 uL; SMMTase Enzyme (2x) in reaction buffer, columns 1- 48.
(§9) 2; Reagent; 1 uL; SAM (4x) in reaction buffer, columns 1-48.
(§10) 3; Controls; 23 nL; DMSO in column 4; sinefungin in DMSO (0 uM - 40 uM) in 7-point 1:2 dilution series (n = 2) in column 2.
(§11) 4; Compounds; 23 nL; Columns 5-48.
(§12) 5; Reagent; 1 uL; Substrate (4x) in reaction buffer, columns 2-48.
(§13) 6; Time; 20-30 min; Incubation.
(§14) 7; Reagent; 1 uL; MTase-Glo reagent (5X), columns 1-48.
(§15) 8; Time; 30 min; Incubation.
(§16) 9; Reagent; 5 uL; MTase-Glo Detection reagent, columns 1-48.
(§17) 10; Time; 30 min; Incubation, luminescence evolution.
(§18) 11; Detection; Luminescence; ViewLux uHTS Microplate Imager (PerkinElmer).
(§19) NOTES (numbers refer to Sequence numbers above)
(§20) 1, 2, 5. White Medium Binding Greiner 1536-well plates (Cat #789175-F, Greiner Bio-One, Monroe, NC); Reaction buffer: 50 mM Tris, pH 8.0, 3 mM MgCl2, 1 mM EDTA, 50 mM NaCl, 1 mM DTT, and 0.1 mg/mL BSA. Evaporation was prevented by covering assay plates with metal lids containing holes to allow gas diffusion.
(§21) 1. Six SMMTase were profiled: HNMT, GNMT, PNMT, COMT, NNMT, GAMT
(§22) 5. The corresponding substrate was used for each enzyme: HNMT - 5.3 uM Histamine; GNMT - >500 uM Glycine; PNMT - 16.2 uM Norephinephrine; COMT - 13.7 uM Norephinephrine; NNMT - 3.8 uM Nicotinamide; GAMT - 2.5 uM Guanidinoacetate.6, 8, 10. Room temperature
(§23) 6. Final reaction conditions: 10 nM COMT, 5 uM SAM, 15 uM norepinephrine, 50 mM Tris, pH 8.0, 3 mM MgCl2, 1 mM EDTA, 50 mM NaCl, 1 mM DTT, and 0.1 mg/mL BSA; refer to tables 2 and S1 for specific timing.
8. […]

The target in test [2] is Glycine N-methyltransferase (Homo sapiens) (UniProt Q14749). Particulars: purified enzyme, MTase-Glo SAH luminescence; measured here: GNMT inhibition; at 40 µM; stronger effect = lower value.
From the text: as §1, §2, §3, §4, §5, §6, §7, §8, §9, §10, §11, §12, §13, §14, §15, §16, §17, §18, §19, §20, §21, §22, §23
8. […]

The target of test [3] is Guanidinoacetate N-methyltransferase (Homo sapiens) (UniProt Q14353). Particulars: purified enzyme, MTase-Glo SAH luminescence; measured here: GAMT inhibition; at 40 µM; stronger effect = lower value.
From the text: as §1, §2, §3, §4, §5, §6, §7, §8, §9, §10, §11, §12, §13, §14, §15, §16, §17, §18, §19, §20, §21, §22, §23
8. […]

Test [4] addresses Histamine N-methyltransferase (Homo sapiens) (UniProt P50135). Conditions: purified enzyme, MTase-Glo SAH luminescence; measured here: HNMT inhibition; at 40 µM; stronger effect = lower value.
From the text: as §1, §2, §3, §4, §5, §6, §7, §8, §9, §10, §11, §12, §13, §14, §15, §16, §17, §18, §19, §20, §21, §22, §23
8. […]

Test [5] has as its target Nicotinamide N-methyltransferase (Homo sapiens) (UniProt P40261). Conditions: purified enzyme, MTase-Glo SAH luminescence; measured here: NNMT inhibition; at 40 µM; stronger effect = lower value.
From the text: as §1, §2, §3, §4, §5, §6, §7, §8, §9, §10, §11, §12, §13, §14, §15, §16, §17, §18, §19, §20, §21, §22, §23
8. […]

Test [6] concerns the target Phenylethanolamine N-methyltransferase (Homo sapiens) (UniProt P11086). Conditions: purified enzyme, MTase-Glo SAH luminescence; measured here: PNMT inhibition; at 40 µM; stronger effect = lower value.
From the text: as §1, §2, §3, §4, §5, §6, §7, §8, §9, §10, §11, §12, §13, §14, §15, §16, §17, §18, §19, §20, §21, §22, §23
8. […]

SMILES strings stand for the structures. Screen size: about 25,000 compounds; about 970 (3.9%) were called active. Roughly 8% stayed inconclusive and do not appear here. The rule behind the calls is not given here. The list comes from a sample in which actives are over-represented; it also holds similar structures and randomly drawn compounds.
% is set by controls: 0 for no effect and ±100 for the full control effect.

Nicotinamide N-methyltransferase (Homo sapiens), sequence (P40261 whole entry, looked up): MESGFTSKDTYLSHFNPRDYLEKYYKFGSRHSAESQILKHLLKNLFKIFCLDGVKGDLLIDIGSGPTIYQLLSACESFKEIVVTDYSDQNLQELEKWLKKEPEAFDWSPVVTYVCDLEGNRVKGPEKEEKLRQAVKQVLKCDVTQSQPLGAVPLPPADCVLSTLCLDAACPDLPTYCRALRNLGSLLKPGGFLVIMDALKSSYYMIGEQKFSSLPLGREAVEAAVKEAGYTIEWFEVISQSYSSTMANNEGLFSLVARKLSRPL
Glycine N-methyltransferase (Homo sapiens), sequence (Q14749 whole entry, looked up): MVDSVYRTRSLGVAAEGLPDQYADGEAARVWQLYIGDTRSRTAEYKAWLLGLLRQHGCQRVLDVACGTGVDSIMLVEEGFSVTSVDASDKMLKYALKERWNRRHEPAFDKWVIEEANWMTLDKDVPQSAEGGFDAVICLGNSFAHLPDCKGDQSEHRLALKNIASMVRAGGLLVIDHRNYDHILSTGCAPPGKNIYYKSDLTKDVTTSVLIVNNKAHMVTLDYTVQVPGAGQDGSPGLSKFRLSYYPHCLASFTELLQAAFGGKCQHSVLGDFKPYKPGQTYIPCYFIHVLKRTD
Histamine N-methyltransferase (Homo sapiens), sequence (P50135 whole entry, looked up): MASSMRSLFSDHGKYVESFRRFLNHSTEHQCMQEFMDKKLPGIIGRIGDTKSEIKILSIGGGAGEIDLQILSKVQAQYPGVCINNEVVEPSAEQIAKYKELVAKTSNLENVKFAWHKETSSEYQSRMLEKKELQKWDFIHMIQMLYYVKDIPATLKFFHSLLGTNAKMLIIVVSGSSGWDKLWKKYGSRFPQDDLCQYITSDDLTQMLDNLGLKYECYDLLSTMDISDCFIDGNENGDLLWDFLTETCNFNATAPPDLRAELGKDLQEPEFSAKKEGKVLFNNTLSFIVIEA
Catechol O-methyltransferase (Homo sapiens), sequence (P21964 whole entry, looked up): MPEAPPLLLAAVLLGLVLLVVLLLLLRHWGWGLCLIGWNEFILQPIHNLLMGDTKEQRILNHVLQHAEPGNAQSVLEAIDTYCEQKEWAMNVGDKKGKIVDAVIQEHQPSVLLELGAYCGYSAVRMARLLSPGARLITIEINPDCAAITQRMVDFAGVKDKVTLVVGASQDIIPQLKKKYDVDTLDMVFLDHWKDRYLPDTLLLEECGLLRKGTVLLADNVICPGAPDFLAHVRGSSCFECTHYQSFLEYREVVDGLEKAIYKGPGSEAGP
Phenylethanolamine N-methyltransferase (Homo sapiens), sequence (P11086 whole entry, looked up): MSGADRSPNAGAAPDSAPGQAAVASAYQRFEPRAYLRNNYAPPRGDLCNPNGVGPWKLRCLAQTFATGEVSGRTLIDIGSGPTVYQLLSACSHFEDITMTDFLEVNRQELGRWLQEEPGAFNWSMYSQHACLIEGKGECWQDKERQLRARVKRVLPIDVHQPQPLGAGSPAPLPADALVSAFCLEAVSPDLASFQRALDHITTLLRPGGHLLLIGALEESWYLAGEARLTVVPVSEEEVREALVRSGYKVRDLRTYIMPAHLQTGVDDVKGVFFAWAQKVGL

As to `COc1c(C)c(OCC=C(C)C)cc2c1C(=O)NC2=O`, the activity change, negative = inhibition is 2.98% (inactive) in test [1]; 1.17% in test [2]; 8.39% in test [3]; 6.71% in test [4]; -18% in test [5]; -15.7% in test [6].

Turning to `COc1ccccc1-c1[nH]nc2ncc(C(=O)N3CCN(Cc4ccccc4)CC3)nc12`, the activity change, negative = inhibition in test [1] was -63.8% (active); in test [2], -70.9%; in test [3], -63.7%; in test [4], -73.4%; in test [5], -59.4%; in test [6], -76.7%.

On to `CC1=C(C(=O)O)/C(=C/CO[C@@H]2O[C@H](COC(=O)/C=C/c3ccc(O)cc3)[C@@H](O)[C@H](O)[C@H]2O)C(O)C1` (stereo not given in full), for which the activity change, negative = inhibition was -20.2% (inactive) in test [1]; 4.68% in test [2]; 4.63% in test [3]; 9.32% in test [4]; -5.67% in test [5]; 0.561% in test [6].

Regarding `CCOC(=O)c1cc(Nc2ccc(C(C)=O)cc2)c2cc(Cl)ccc2n1`, the activity change, negative = inhibition in test [1] was -3.11% (inactive); in test [2], -4.22%; in test [3] it was 6.82%; in test [4], 0.863%; in test [5] it was 6.54%; in test [6] it was -3.31%.

Regarding `CCCN1C(=O)c2cc3sccc3n2CC1(C)C(=O)NC1CCC(C)CC1` (stereo not given), the activity change, negative = inhibition is 0.545% (inactive) in test [1]; 0.536% in test [2]; 4.2% in test [3]; -0.49% in test [4]; 0.936% in test [5]; -2.48% in test [6].

For the molecule `O=c1c2ccccc2n2c(=O)n(Cc3cccc(F)c3)nc2n1CCc1ccccc1`, the activity change, negative = inhibition in test [1] was -1.7% (inactive); in test [2], -7.42%; in test [3], -7.2%; in test [4] it was 8.21%; in test [5], -7.17%; in test [6], -9.52%.

On to `O=C(Nc1ccccc1Cl)N1CCn2cccc2C1Cc1ccccc1` (stereo not given), for which the activity change, negative = inhibition in test [1] was 8.91% (inactive); in test [2] it was -4.49%; in test [3], 0%; in test [4] it was 0.539%; in test [5], -1.29%; in test [6], 1%.

As to `CCOc1ccc(CN2C(=O)c3cc(C(C)(C)C)nn3CC2(C)C(=O)NC2CCCCCC2)cc1` (stereo not given), the activity change, negative = inhibition in test [1] was -0.389% (inactive); in test [2], -3.62%; in test [3], 4.61%; in test [4], -1.08%; in test [5] it was -2.24%; in test [6] it was -3.09%.

Consider `CC(F)(F)CN1CCOc2c(nn(-c3ccccc3Cl)c2-c2ccc(Cl)cc2)C1=O`, for which the activity change, negative = inhibition in test [1] is -4.89% (active); in test [2] it was -72.3%; in test [3], -2.43%; in test [4], -6.67%; in test [5], -49.1%; in test [6] it was -14.4%.

`O=C(Cn1nc2n(Cc3ccc(F)cc3)c(=O)c3ccccc3n2c1=O)c1cccc(Cl)c1`: the activity change, negative = inhibition in test [1] is 5.66% (inactive); in test [2] it was 4.51%; in test [3], 0%; in test [4] it was 7.94%; in test [5], -8.66%; in test [6], 4.49%.

On to `Cc1nc2c(c(-c3ccc(O)cc3)n1)CN(C(=O)c1ccccc1C)CCC2`, for which the activity change, negative = inhibition was -2.56% (inactive) in test [1]; -6.74% in test [2]; -3.52% in test [3]; -0.862% in test [4]; -11.6% in test [5]; -8.96% in test [6].

As for `CC1(C)CCC(C)(C)c2cc3c(cc21)Sc1ccccc1N=C3c1ccc(C(=O)O)cc1`, the activity change, negative = inhibition in test [1] is 9.33% (inactive); in test [2], 1.76%; in test [3] it was 4.41%; in test [4] it was 11.6%; in test [5] it was -26.9%; in test [6] it was 3.91%.

Take `COc1ccc(C(=O)N2CCN(C(=O)N3CC4CC(C3)[C@H]3CCCC(=O)N3C4)CC2)c(OC)n1` (stereo not given in full): the activity change, negative = inhibition was 1.98% (inactive) in test [1]; -0.248% in test [2]; 0.955% in test [3]; 0.52% in test [4]; -3.64% in test [5]; 0.052% in test [6].

With `COc1ccccc1CN1C(=O)c2cc3sccc3n2CC1(C)C(=O)NC1CCCC(C)C1C` (stereo not given), the activity change, negative = inhibition in test [1] was 4.18% (inactive); in test [2], 1.88%; in test [3] it was 0%; in test [4], 3.67%; in test [5], -3.12%; in test [6], 1.29%.

Consider `CC(C)Cn1c(=O)c2ccccc2n2c(=O)n(Cc3ccccc3)nc12`, for which the activity change, negative = inhibition in test [1] is 2.82% (inactive); in test [2], -1.72%; in test [3], 0%; in test [4] it was 6.83%; in test [5], -9.64%; in test [6], 0.863%.

These data come from PubChem BioAssay AID1745853 (National Center for Advancing Translational Sciences (NCATS), 2022).
